# From the supplement of paper PMC8728848
# The entries come from a sample that favours the strongest signals as a whole.
# Experiments:
# Test in all cases: glycan array binding signal (z-score within array); higher = stronger binding
# Details in all cases: glycan notation: IUPAC condensed, linker removed
# [1] = target: Fuc(a1-2)Gal(b1-3)GlcNAc(b1-2)Man(a1-3)[Fuc(a1-2)Gal(b1-3)GlcNAc(b1-2)Man(a1-6)]Man(b1-4)GlcNAc(b1-4)GlcNAc
# Method in brief: (§1)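 From the Consortium for Functional Glycomics database, 3228 arrays were curated, keeping only those whose protein sequence was available. Binding is given as a within-array Z-score averaged across arrays sharing a protein sequence and across linkers. Negative Z-scores can be read as non-binding.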
# [2] = target: Fuc(a1-2)Gal(b1-4)Glc
# Method in brief: as §1
# [3] = target: Fuc(a1-2)Gal(b1-4)GlcNAc
# Method in brief: as §1
# [4] = target: Fuc(a1-2)Gal(b1-4)GlcNAc6S
# Method in brief: as §1
# [5] = target: Fuc(a1-2)[Gal(a1-3)]Gal
# Method in brief: as §1
# [6] = target: Fuc(a1-2)[Gal(a1-3)]Gal(b1-4)Glc
# Method in brief: as §1
# [7] = target: Fuc(a1-2)[Gal(a1-3)]Gal(b1-4)GlcNAc(b1-2)Man(a1-3)[Fuc(a1-2)[Gal(a1-3)]Gal(b1-4)GlcNAc(b1-2)Man(a1-6)]Man(b1-4)GlcNAc(b1-4)GlcNAc
# Method in brief: as §1
# [8] = target: Fuc(a1-2)[GalNAc(b1-3)]Gal
# Method in brief: as §1
# [9] = target: Fuc(a1-3)GlcNAc
# Method in brief: as §1
# [10] = target: Fuc(a1-3)[Gal(b1-4)]GlcNAc
# Method in brief: as §1
# [11] = target: Fuc(a1-3)[GalNAc(b1-4)]GlcNAc
# Method in brief: as §1
# [12] = target: Fuc(b1-3)GlcNAc
# Method in brief: as §1
# [13] = target: Gal(a1-2)Gal
# Method in brief: as §1
# [14] = target: Gal(b1-3)[Fuc(a1-4)]GlcNAc(b1-2)Man(a1-3)[Gal(b1-3)[Fuc(a1-4)]GlcNAc(b1-2)Man(a1-6)]Man(b1-4)GlcNAc(b1-4)[Fuc(a1-6)]GlcNAc
# Method in brief: as §1
# [15] = target: Gal(b1-4)GlcNAc(b1-3)Gal(b1-4)[Fuc(a1-3)]GlcNAc(b1-3)Gal(b1-4)[Fuc(a1-3)]GlcNAc
# Method in brief: as §1
# [16] = target: Gal(b1-4)GlcNAc(b1-6)Gal(b1-4)GlcNAc(b1-6)GalNAc
# Method in brief: as §1
# [17] = target: Gal(b1-4)GlcNAc(b1-6)GalNAc
# Method in brief: as §1
# [18] = target: Gal(b1-4)GlcNAc(b1-6)[Gal(b1-3)]GalNAc
# Method in brief: as §1
# [19] = target: Gal3S(b1-3)GalNAc
# Method in brief: as §1
# [20] = target: Gal3S6S(b1-4)GlcNAc6S
# Method in brief: as §1
# [21] = target: GalNAc(b1-4)GlcNAc
# Method in brief: as §1
# [22] = target: Glc(a1-4)Glc
# Method in brief: as §1
# [23] = target: Glc(b1-4)Glc
# Method in brief: as §1
# [24] = target: GlcA(b1-3)Gal
# Method in brief: as §1
# [25] = target: GlcNAc(a1-4)Gal(b1-4)GlcNAc(b1-3)Gal(b1-4)GlcNAc
# Method in brief: as §1
# [26] = target: GlcNAc(b1-3)GalNAc
# Method in brief: as §1
# [27] = target: GlcNAc(b1-6)GalNAc
# Method in brief: as §1
# [28] = target: Neu5Ac(a2-3)Gal6S(b1-4)GlcNAc
# Method in brief: as §1
# [29] = target: Neu5Ac(a2-6)Gal(b1-4)GlcNAc
# Method in brief: as §1
# [30] = target: Neu5Ac(a2-8)Neu5Ac(a2-8)Neu5Ac(a2-3)Gal(b1-4)Glc
# Method in brief: as §1
# [31] = target: Neu5Ac9Ac(a2-3)Gal(b1-4)GlcNAc
# Method in brief: as §1
# [32] = target: Fuc(a1-2)[Gal(a1-4)]Gal(b1-4)GlcNAc
# Method in brief: as §1
# [33] = target: Fuc(a1-3)[Gal(b1-4)]GlcNAc(b1-4)Gal(b1-4)[Fuc(a1-3)]GlcNAc(b1-4)Gal(b1-4)[Fuc(a1-3)]GlcNAc
# Method in brief: as §1
# [34] = target: Gal(a1-3)Gal
# Method in brief: as §1
# [35] = target: Gal(a1-3)Gal(b1-3)GlcNAc(b1-2)Man(a1-3)[Gal(a1-3)Gal(b1-3)GlcNAc(b1-2)Man(a1-6)]Man(b1-4)GlcNAc(b1-4)GlcNAc
# Method in brief: as §1
# [36] = target: Gal(a1-4)Gal(b1-4)GlcNAc(b1-2)Man(a1-3)[Gal(a1-4)Gal(b1-4)GlcNAc(b1-2)Man(a1-6)]Man(b1-4)GlcNAc(b1-4)GlcNAc
# Method in brief: as §1
# [37] = target: Gal(b1-2)Gal
# Method in brief: as §1
# [38] = target: Gal(b1-3)[GlcNAc(b1-6)]GalNAc
# Method in brief: as §1
# [39] = target: Gal(b1-4)GlcNAc(b1-2)Man(a1-3)Man(b1-4)GlcNAc(b1-4)GlcNAc
# Method in brief: as §1
# [40] = target: Gal(b1-4)GlcNAc(b1-2)Man(a1-3)[Gal(b1-4)GlcNAc(b1-2)Man(a1-6)]Man(b1-4)GlcNAc(b1-4)GlcNAc
# Method in brief: as §1
# [41] = target: Gal(b1-4)GlcNAc(b1-2)Man(a1-3)[GlcNAc(b1-2)Man(a1-6)]Man(b1-4)GlcNAc(b1-4)GlcNAc
# Method in brief: as §1
# [42] = target: Gal(b1-4)GlcNAc(b1-2)Man(a1-3)[Man(a1-6)]Man(b1-4)GlcNAc(b1-4)GlcNAc
# Method in brief: as §1
# [43] = target: Gal(b1-4)GlcNAc(b1-3)GalNAc
# Method in brief: as §1
# [44] = target: Gal6S(b1-4)GlcNAc6S
# Method in brief: as §1
# [45] = target: GalNAc(a1-3)Gal
# Method in brief: as §1
# [46] = target: GlcNAc(a1-4)Gal(b1-3)GlcNAc
# Method in brief: as §1
# [47] = target: GlcNAc(a1-4)Gal(b1-4)GalNAc
# Method in brief: as §1
# [48] = target: GlcNAc(a1-4)Gal(b1-4)GlcNAc
# Method in brief: as §1
# [49] = target: GlcNAc(a1-6)Gal(b1-4)GlcNAc
# Method in brief: as §1
# [50] = target: Man(a1-3)[Man(a1-6)]Man(a1-6)[Man(a1-2)Man(a1-3)]Man(b1-4)GlcNAc(b1-4)GlcNAc
# Method in brief: as §1
# [51] = target: Neu5Ac(a2-3)Gal(b1-4)GlcNAc(b1-6)[Neu5Ac(a2-3)Gal(b1-3)]GalNAc
# Method in brief: as §1
# [52] = target: Neu5Ac(a2-3)Gal(b1-4)[Fuc(a1-3)]GlcNAc(b1-3)GalNAc
# Method in brief: as §1
# [53] = target: Neu5Ac(a2-3)GalNAc
# Method in brief: as §1
# [54] = target: Neu5Ac(a2-6)Gal(b1-4)GlcNAc(b1-3)Gal(b1-4)GlcNAc(b1-3)Gal(b1-4)GlcNAc
# Method in brief: as §1
# [55] = target: Neu5Ac(b1-6)GalNAc
# Method in brief: as §1
# [56] = target: Neu5Gc(a2-6)GalNAc
# Method in brief: as §1
binder,measurement,setting,value
"DC-ASPGR (Homo sapiens), CLC10_HUMAN (protein) LDQNSKFQRDLVTLRTDFSNFTSNTVAEIQALTSQGSSLEETIASLKAEVEGFKQERQAVHSEMLLRVQQLVQDLKKLTCQVATLNNNASTEGTCCPVNWVEHQDSCYWFSHSGMSWAEAEKYCQLKNAHLVVINSREEQNFVQKYLGSAYTWMGLSDPEGAWKWVDGTDYATGFQNWKPGQPDDWQGHGLGGGEDCAHFHPDGRWNDDVCQRPYHWVCEAGLGQTSQESHVEPKSCDKTHTCPPCPAPELLGGPSVFLFPPKPKDTLMISRTPEVTCVVVDVSHEDPEVKFNWYVDGVEVHNAKTKPREEQFNSTYRVVSVLTVLHQDWLNGKEYKCKVSNKGLPSSIEKTISKAKGQPREPQVYTLPPSQEEMTKNQVSLTCLVKGFYPSDIAVEWESNGQPENNYKTTPPVLDSDGSFFLYSRLTVDKSRWQEGNVFSCSVMHEALHNHYTQK",glycan array binding signal (z-score),[1],-0.074
same,glycan array binding signal (z-score),[2],-0.082
same,glycan array binding signal (z-score),[3],-0.165
same,glycan array binding signal (z-score),[4],-0.177
same,glycan array binding signal (z-score),[5],-0.287
same,glycan array binding signal (z-score),[6],-0.303
same,glycan array binding signal (z-score),[7],-0.297
same,glycan array binding signal (z-score),[8],3.91
same,glycan array binding signal (z-score),[9],-0.256
same,glycan array binding signal (z-score),[10],-0.246
same,glycan array binding signal (z-score),[11],2.36
same,glycan array binding signal (z-score),[12],-0.235
same,glycan array binding signal (z-score),[13],-0.14
same,glycan array binding signal (z-score),[14],-0.15
same,glycan array binding signal (z-score),[15],-0.197
same,glycan array binding signal (z-score),[16],-0.298
same,glycan array binding signal (z-score),[17],3.86
same,glycan array binding signal (z-score),[18],-0.173
same,glycan array binding signal (z-score),[19],-0.146
same,glycan array binding signal (z-score),[20],-0.248
same,glycan array binding signal (z-score),[21],2.66
same,glycan array binding signal (z-score),[22],5.49
same,glycan array binding signal (z-score),[23],-0.27
same,glycan array binding signal (z-score),[24],-0.276
same,glycan array binding signal (z-score),[25],-0.092
same,glycan array binding signal (z-score),[26],-0.27
same,glycan array binding signal (z-score),[27],4.28
same,glycan array binding signal (z-score),[28],-0.179
same,glycan array binding signal (z-score),[29],-0.236
same,glycan array binding signal (z-score),[30],-0.244
same,glycan array binding signal (z-score),[31],-0.099
"CLEC-1 (Homo sapiens), Q9NZH3 (protein) MQAKYSSTRDMLDDDGDTTMSLHSQASATTRHPEPRRTEHRAPSSTWRPVALTLLTLCLVLLIGLAAWGLLFFQYYQLSNTGQDTISQMEERLGNTSQELQSLQVQNIKLAGSLQHVAEKLCRELYNKAGAHRCSPCTEQWKWHGDNCYQFYKDSKSWEDCKYFCLSENSTMLKINKQEDLEFAASQSYSEFFYSYWTGLLRPDSGKAWLWMDGTPFTSELFHIIIDVTSPRSRDCVAILNGMIFSKDCKELKRCVCERRAGMVKPESLHVPPETLGEGD",glycan array binding signal (z-score),[1],6.09
same,glycan array binding signal (z-score),[32],-0.046
same,glycan array binding signal (z-score),[33],0.063
same,glycan array binding signal (z-score),[34],-0.376
same,glycan array binding signal (z-score),[35],3.16
same,glycan array binding signal (z-score),[36],5.92
same,glycan array binding signal (z-score),[37],-0.482
same,glycan array binding signal (z-score),[38],-0.033
same,glycan array binding signal (z-score),[39],1.79
same,glycan array binding signal (z-score),[40],0.112
same,glycan array binding signal (z-score),[41],-0.583
same,glycan array binding signal (z-score),[42],11
same,glycan array binding signal (z-score),[43],-0.261
same,glycan array binding signal (z-score),[19],-0.341
same,glycan array binding signal (z-score),[20],3.17
same,glycan array binding signal (z-score),[44],0.66
same,glycan array binding signal (z-score),[45],-0.34
same,glycan array binding signal (z-score),[46],-0.516
same,glycan array binding signal (z-score),[47],-0.035
same,glycan array binding signal (z-score),[48],2.86
same,glycan array binding signal (z-score),[49],2.11
same,glycan array binding signal (z-score),[50],0.433
same,glycan array binding signal (z-score),[51],-0.142
same,glycan array binding signal (z-score),[52],2.82
same,glycan array binding signal (z-score),[28],-0.086
same,glycan array binding signal (z-score),[53],-0.178
same,glycan array binding signal (z-score),[54],-0.43
same,glycan array binding signal (z-score),[55],-0.392
same,glycan array binding signal (z-score),[56],-0.297
